Consider 40 compounds from PubChem BioAssay (NCATS).

Molecules are shown by their SMILES. Records with an inconclusive call do not appear. Entries that show only a call come without a potency. Activity calls are given as the source filed them. The call rests on the fitted dose curve; in most records, active means well fitted inhibition curve with a large enough effect; inconclusive means small, poorly fitted or top-dose-only effect; inactive means flat fitted curve, though single readings scatter.

This assay in a line: qHTS for Inhibitors of Plasmodium falciparum (DD2) proliferation (AID 504314). The settings on record: P. falciparum Dd2 in erythrocytes, SYBR Green growth, 72 h; series mostly up to 6.11 µM. The text has this:
Plasmodium falciparum is a virulent malarial parasite that kills 1-2 million people worldwide each year. Malaria not only inflicts tremendous suffering and morbidity on the human population, but has dramatically influenced the course of civilization with profound sociological and economic implications (Shah, S. 2010). Transmitted by mosquitoes, the sporozoite form of the parasite enters the blood stream to infect hepatocytes, where they become merozoites that infect red blood cells (erythrocytes). Within erythrocytes, merozoites begin a […] cycle of growth and division, after which the parasite is released to infect new red blood cells. Gametocytes, which form within erythrocytes as well, circulate in the bloodstream and are ingested by the mosquito, thereby completing the life cycle (see CDC website). To profile malarial lines for differential chemical responses and to identify inhibitors of malarial growth, an assay that measures P. falciparum growth and replication within erythrocytes was employed. This assay uses a DNA binding fluorescent dye (SYBR Green) to detect parasite DNA following cell lysis. Because mature erythrocytes lack DNA, only Plasmodium-derived DNA is detected. The P. falciparum line cp250, derived from a malarial isolate from Cambodia, (Mu, J., et al. 2010) was added to the panel of lines, Dd2, HB3, 7G8 and GB4 in this study.
Laboratory of Assay Development and Screening Technology [ADST] and NIH Chemical Genomics Center [NCGC]
Boston University, Chemistry Department, Center for Chemical Methodology and Library Development [CMLD-BU]
NIH National Institute of Allergy and Infectious Diseases [NIAID]
ADST Assay Protocol Summary:
The 1536-well SYBR Green viability assay was based on the method of Bennett et al (2004) and described previously in 1536-well format (Yuan J., et al. 2009). For screening 3 ul culture medium was dispensed into 1536 well black clear bottom plates (Aurora Biotechnologies) using a Multidrop Combi (Thermo Fisher Scientific Inc.), 23 nL compounds in DMSO were added by a pin transfer (Cleveland, P.H. and Koutz, P.J, 2005) using a pin tool-based delivery system (Kalypsys), and 5 ul of erythrocytes infected with P. falciparum one of five lines (cp250, Dd2, HB3, 7G8 or GB4, 0.3% parasitemia, 2.5% hematocrit final concentration) were added. The plates were incubated at 37C in a humidified incubator in 5% CO2 for 72 h, and 2 ul lysis buffer (20 mM Tris HCl, 10 mM EDTA, 0.16% saponin, 1.6% triton X, 10X SYBR Green I (supplied as 10,000X final concentration by Invitrogen) was added to each well. The plates were mixed for 25 sec with gentle shaking and incubated overnight at room temperature in the dark. The following morning, fluorescence intensity at 485(14) nm excitation and 535(25) nm emission wavelengths was measured on an EnVision (Perkin Elmer) plate reader. Plate reads were normalized relative to the control inhibitor (0.29 uM artemisinin) and vehicle (DMSO) wells present on each plate and then corrected by an algorithm using vehicle-only control plates at the beginning and end of the compound plate stack.
Shah, S. (2010). The Fever: how malaria has ruled humankind for 500,000 years. New York, Sarah Crichton Books.
CDC web site, http://www.cdc.gov/malaria/about/biology/index.html
Mu, J., Myers, R.A., Jiang, H., Liu, S., Ricklefs, S., Waisberg, M., Chotivanich, K., Wilairatana, P., Krudsood, S., White, N.J., et Plasmodium falciparum genome-wide scans for positive selection, recombination hot spots and resistance to antimalarial drugs Nature Genetics 2010, 42, pp 268-271
Bennett TN, Paguio, M., Gligorijevic, B., Seudieu, C., Kosar, A. D., Davidson, E., and Roepe, P. D. Novel, rapid, and inexpensive cell-based quantification of antimalarial drug efficacy Antimicrobial Agents Chemother. 2004, 48(5): pp 1807-10
Yuan J, Johnson RL, Huang RL, Wichterman J, Jiang HY, Hayton K, Fidock DA, Wellems TE, Inglese J, Austin CP, Su XZ. […]
As to `O=C(C=NO)NCCCCNC(=O)C=NO`, the Potency entry was “inactive”.
On to `COC(=O)[C@]1(C=C2c3ccccc3C[C@H](OC)[C@@H]2C)[C@@H]2CC=C[C@@H]21`, for which the Potency entry is “inactive”.
In the case of `O=C1[C@H]2[C@@H]3[C@@H](O)[C@H](O)CC(=NOCc4ccccc4)[C@@H]3CC[C@H]2C(=O)N1C1CCCCC1`, the Potency result was “inactive”.
In the case of `CC1(OC(=O)C2CCCC2)C(=O)C=C2C=C3CCCCN3C=C2C1=O` (stereo not given), the activity, negative = inhibition is 1.6% [at 1.12 µM] (inactive).
Turning to `O=C1N[C@H](Cc2ccccc2)C(=O)N1Cc1cccc2ccccc12`, the Potency entry was “inactive”.
On to `COCCN1C(=S)NC(c2cccc(F)c2)C(C(=O)OC)=C1C` (stereo not given), for which the Potency result is “inactive”.
Regarding `CC(C)CON=C1C[C@@H](O)[C@@H](O)[C@@H]2[C@H]3C(=O)N(Cc4ccccc4)C(=O)[C@@H]3CC[C@@H]12`, the Potency result was “inactive”.
On to `CC(=O)Nc1ccc(S(=O)(=O)N2CCc3nc(-c4ccccc4)c4c(c3C2)CO[C@@H](C)C4)cc1`, for which the activity, negative = inhibition is -1.41% [at 1.12 µM] (inactive).
On to `COC(=O)CCC(=O)OC1(C)C(=O)C=C2C=C(C3CC3)N(Cc3ccco3)C=C2C1=O` (stereo not given), for which the activity, negative = inhibition was 0.997% [at 1.12 µM] (inactive).
Regarding `COC(=O)N1C2=C(c3ccccc3[C@@H]1CC(=O)O)[C@@H]1O[C@@H](C2)c2ccccc21`, the Potency result is “inactive”.
Same read-out and setting: in the case of `CCN1C(=NCCc2c[nH]c3ccccc23)NC(c2ccccc2)C(C(=O)OC)=C1C` (stereo not given) it was “inactive”; in that of `CC(=O)OC[C@H]1O[C@H](CC=NO[C@@H](C)CN2CCCc3nc(C)c(C)cc32)C=C[C@@H]1OC(C)=O`, “inactive”; in that of `CC1=C(C)CC(c2ccccc2)C(C(=O)c2ccccc2O)C1` (stereo not given), “inactive”.
With `COC(=O)N[C@@H](c1ccco1)C(C(C)=O)C(=O)OC` (stereo not given in full), the Potency result is “inactive”.
Take `CCN1C(=O)N[C@@H](c2cccc(C(F)(F)F)c2)[C@H](C(C)=O)[C@H]1C`: the Potency result was “inactive”.
Turning to `CC(=O)C1=C(C)N(Cc2ccccc2)C(=O)NC1c1ccco1` (stereo not given), the Potency entry is “inactive”.
`COC(=O)C1=C(C(=O)OC)[C@@H]2Nc3ccccc3[C@@]23C[C@@H](C(=O)OC)N(C(=O)Nc2ccc(C(F)(F)F)cc2)C3=N1`: the Potency entry is “inactive”.
With `C#CC1(O)C(OC)=CC2C(=O)C1C(c1ccccc1)C2C` (stereo not given), the Potency result was “inactive”.
In the case of `CC(=O)C1=C(C)N(Cc2ccccc2)C(=O)NC1c1cccc(F)c1` (stereo not given), the Potency entry is “inactive”.
On the same count and under the same terms, in the case of `CC(=O)OC[C@H]1O[C@H](CCON=C(C)CCN2CCCCc3nc(C)c(C)cc32)C=C[C@H]1OC(C)=O` it was “inactive”; in that of `C=CCC1(c2ccccc2)Oc2ccccc2-c2nc3cc(Cl)c(Cl)cc3nc21` (stereo not given), “inactive”.
The same measure, in the same setting: in the case of `C=C=CCCN1C(=O)NC(c2ccccc2)C(C(=O)OC)=C1C` (stereo not given) it was “inactive”.
For `C[C@H]1Cc2c(COc3ccccc3)nc3c(c2CO1)CN(S(=O)(=O)c1ccc2c(c1)OCCN2C)CC3`, the activity, negative = inhibition is -3.65% [at 1.12 µM] (inactive).
As for `CCCC[C@]12Cc3cc(C#N)ccc3[C@H](O1)c1c(c3cc(F)ccc3oc1=O)O2`, the Potency result was “inactive”.
On to `COC(=O)c1ccccc1C[C@]1(C(=O)OC)C=C[C@H](C)[C@@H](c2ccccc2)N1C(=O)C(F)(F)F`, for which the Potency result is “inactive”.
Still for that read-out and setting: the same measure for `CCOC(=O)CN1C(=O)NC(c2cccc(F)c2)C(C(=O)OC)=C1C` (stereo not given): “inactive”; for `COC(=O)[C@H](C=C[C@H](C)Cc1cc(Br)cc(OCc2ccccc2)c1OC)OCc1ccccc1`: “inactive”; for `COC(=O)C1=C(C(=O)OC)[C@@H]2N(C)c3ccccc3[C@@]23CCC(=O)N(Cc2cc(OC)c(OC)c(OC)c2)C3=N1`: “inactive”.
Turning to `CCCCCCCC1=Cc2ccccc2C(CC(C)=O)N1C(=O)OC` (stereo not given), the Potency entry was “inactive”.
In the case of `CC1(O)C(=O)C=C2C=C3CCCN3C=C2C1=O` (stereo not given), the Potency result was “inactive”.
Turning to `COCCN1C(=O)CC[C@@]23C1=NC(C(=O)OC)=C(C(=O)OC)[C@@H]2N(C)c1ccccc13`, the Potency entry was “inactive”.
Same read-out and setting: the same measure for `COC(=O)C1=C(C)N(CCC(C)O)C(=O)N(C(C)=O)C1c1ccccc1` (stereo not given): “inactive”; for `COC(=O)C1=C(C(=O)OC)[C@@H]2N(C)c3ccccc3[C@@]23CCC(=O)N(Cc2ccc(OC)cc2)C3=N1`: “inactive”; for `C[C@@H]1C=CCC(=O)OC[C@H](C)C(=O)OC[C@H]2O[C@H]1C=C[C@H]2O`: “inactive”.
For `C[C@@H]1CC[C@H]2C(=O)NC[C@@H](O)CN2[C@@H]1c1ccc(Br)cc1`, the Potency result is “inactive”.
In the case of `COC(=O)CC=C[C@H](C)[C@@H](NC(=O)C(F)(F)F)c1ccccc1Br`, the Potency entry was “inactive”.
For `CC(=O)OC[C@H]1O[C@H](C#Cc2ccccc2)C=C[C@@H]1OC(C)=O`, the Potency entry was “inactive”.
Turning to `COC1=C[C@H](C(=O)NCCOC(C)=O)[C@H](C)[C@@H](c2ccccc2)CC1=O`, the Potency entry was “inactive”.
`C=CC1=C2C=C(C3CC3)N(CC(C)C)C=C2C(=O)C(C)(OC(=O)c2ccco2)C1=O` (stereo not given): the activity, negative = inhibition is -0.305% [at 1.12 µM] (inactive).
`COC(=O)C1=C(C(=O)OC)[C@@H]2N(C)c3ccc(OC)cc3[C@@]23C[C@@H](C(=O)OC)N(C(=O)c2ccco2)C3=N1`: the activity, negative = inhibition was -1.01% [at 1.12 µM] (inactive).
